Assay results: PubChem BioAssay

The compounds below were run on Wnt5a (protein binding on small-molecule microarray) (assay: Wnt5a binders on small-molecule microarray, primary screen, biophysical, 635/667 nm fluorescence (AID 1142;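 also: fluorescence read at 667 nm with signal to noise per printed feature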)). Conditions: 635 nm fluorescence, higher = more signal.
Work on `COc1cc(Cc2cc3c(c(CCc4ccccc4)n2)[Si](C(C)C)(C(C)C)O[C@H]3c2ccccc2)cc(OC)c1OC` yielded a composite z-score of -0.0786.
Work on `C[C@]12C(=O)N(CCO)[C@@H]3C(=O)N(c4ccc(Cl)cc4)CC=CC31O[C@@H]1/C=C\CCCOC(=O)C12` (stereo partly specified) yielded a composite z-score of -0.68.
`COc1cc2c(cc1O)C(C)N(Cc1sc3ccccc3c1Cl)CC2` (stereo unspecified) was tested, and the composite z-score was -0.434.
`CN1C(=O)C2C=CC(C(O)c3ccc([N+](=O)[O-])cc3)N(Nc3ccccc3)C2C1=O` (stereo unspecified) was tested, and the composite z-score was 0.288.
In the case of `COC(=O)[C@@]1(Cc2ccc(F)cc2)[C@H]2c3cc(C(=O)N(C)C)n(CCF)c3C[C@H]2CN1C(=O)c1ccccc1`, the composite z-score is reported as 0.101.
`O=C/C=C/c1ccc(-c2ccccc2)cc1` showed a composite z-score of -0.166.
For `C=C(C(=O)CC[C@@H](OC(=O)c1ccccc1-c1ccccc1C(=O)O)c1ccc(OCCO)cc1)C(C)C`, the composite z-score was 1.04.
With `COc1ccc(C#Cc2ccc3c(c2)[C@]2(C(=O)N3)[C@H](c3ccccc3OCCO)N3[C@H](c4ccccc4)[C@H](c4ccccc4)OC(=O)[C@H]3[C@@H]2C(=O)NC[C@H](O)c2ccccc2)cc1` the composite z-score was 0.537.
Compound `O=C1NC(=O)C2C1C=CC(C(O)c1ccc(F)cc1)N2Nc1ccc(Cl)cc1Cl` (stereo unspecified) has a composite z-score of -0.166.
With `C[C@@]1([C@@H](NS(=O)(=O)c2cccc3cccnc23)c2ccc(-c3ccccc3)cc2)C[C@H]1C1CCCCC1` the composite z-score was 0.17.
`O=C1N(Cc2ccccc2)c2ccccc2C[C@@]12N=C(c1ccc(OCCCO)cc1)O[C@H]2c1ccccc1` showed a composite z-score of 0.378.
For `COc1ccc(NN2C(C(O)c3ccccc3)C=CC3C(=O)N(C4CCCCC4)C(=O)C32)cc1` (stereo unspecified), the composite z-score was 0.272.
`C[C@]1(C(=O)NC2CC2)c2ccccc2C(=O)N(Cc2cc(F)cc(C(F)(F)F)c2)[C@H]1c1ccc(CO)cc1` showed a composite z-score of -0.76.
In the case of `O=C(CS)NCCCCCCNC(=O)[C@H]1C[C@H]2C(=O)NCC(=O)N2[C@H]1c1cccc(OCCO)c1`, the composite z-score is reported as 0.497.
`COC(=O)[C@@]1(Cc2ccc(OC)cc2)[C@H]2c3cc(C(=O)N(C)C)n(Cc4c(CO)[nH]cc(C)c4=O)c3C[C@H]2CN1C(=O)c1ccccc1` showed a composite z-score of -0.172.
In the case of `COCCCNC(=O)[C@@]1(Cc2ccccc2I)c2ccccc2C(=O)N(C2CCCCC2)[C@H]1c1ccc(CO)cc1`, the composite z-score is reported as 0.665.
Compound `COC(=O)[C@@]1(Cc2ccc(OC)cc2)[C@@H]2[C@@H](CC(=O)[C@H]2CC(=O)C(=O)N(C)C)CN1C(=O)c1ccccc1` has a composite z-score of 2.06.
`C=C(C(=O)CC[C@@H](OC(=O)c1ccccc1-c1ccccc1C(=O)O)c1cccc(OCCO)c1)C(C)C` showed a composite z-score of 0.655.
For `CC(C)C[C@@H]1NC(=O)[C@H]2C[C@@H](C(=O)O)[C@@H](c3cccc(OCCO)c3)N2C1=O`, the composite z-score was -0.107.
For `Cc1ccc(S[C@]2(C(=O)NCc3ccccc3)CC(=O)N(Cc3ccccc3C(F)(F)F)[C@@H]2c2ccc(CO)cc2I)cc1`, the composite z-score was -0.264.
Compound `CC(C)N1CC=CC23O[C@@H]4/C=C\CCCOC(=O)C4[C@H]2C(=O)N(C(C)CO)[C@@H]3C1=O` (stereo partly specified) has a composite z-score of -0.603.
Work on `COC(=O)Cn1c(C(=O)N(C)C)cc2c1C[C@H]1CN(C(=O)c3ccccc3)[C@@](Cc3ccccc3)(C(=O)OC)[C@@H]21` yielded a composite z-score of 0.135.
`COc1c(C)cc(-c2cc3c(c(CCc4ccccc4)n2)[Si](C(C)C)(C(C)C)O[C@H]3c2ccccc2)cc1C` gave a composite z-score of -0.169.
Compound `CCCCCN1CC=CC23O[C@@H]4/C=C\CCCOC(=O)C4[C@H]2C(=O)N(CCCCCO)[C@@H]3C1=O` (stereo partly specified) has a composite z-score of -0.827.
`C[C@]1(C(=O)NCC(F)(F)F)c2ccccc2C(=O)N(Cc2cc(C(F)(F)F)cc(C(F)(F)F)c2)[C@H]1c1ccc(CO)cc1` gave a composite z-score of -0.127.
In the case of `COC(=O)C[C@H]1O[C@]2(C(=O)N(C)c3ccccc32)[C@@H](C)[C@@H]1[Si](C)(C)c1ccccc1`, the composite z-score is reported as 0.148.
With `COc1ccc([Si](C)(C)[C@H]2[C@H](CC(=O)N3CCC[C@H]3CO)O[C@@]3(C(=O)N(C)c4ccccc43)[C@@H]2C)cc1` the composite z-score was -0.0653.
`COCCOC(=O)N1C(=O)[C@@]2(c3cc(C#CCC(C(=O)OC)C(=O)OC)ccc31)[C@H](C(=O)N1CCc3cc(OC)c(OC)cc3C1)[C@H]1C(=O)O[C@H](c3ccccc3)[C@H](c3ccccc3)N1[C@@H]2c1ccccc1OCCO` showed a composite z-score of 0.725.
`O=C1C2C=CC(C(O)C(c3ccccc3)c3ccccc3)N(Nc3ccccc3F)C2C(=O)N1c1ccccc1` (stereo unspecified) showed a composite z-score of 0.739.
Compound `CC1C2C(CCCO)=CC(C3C(=O)N(C(N)=O)C(=O)C23)N1Cc1cccc(OC(F)(F)F)c1` (stereo unspecified) has a composite z-score of -0.0205.
With `CN(C)CCCC[C@@H]1NC(=O)[C@H]2C[C@@H](C(=O)NCCCCCCNC(=O)CS)[C@@H](c3cccc(OCCO)c3)N2C1=O` the composite z-score was 0.1.
